The source of these data is PubChem BioAssay (Tox21).

Test [1] in a line: Caspase-3/7 induction in HepG2 cells by small molecules, qHTS assay (AID 1346978). Note: nearly all actives have a fitted effect of over 15% in size. The procedure, abridged:
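Caspase-3/7 induction was measured by Caspase-Glo 3/7 luminescence (30 min, room temperature) after a 17 hr compound exposure of wild-type HepG2 cells seeded at 2,000 per well and pre-incubated 5 hr.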
(In qHTS, concentration-response curves come from the screen itself.)

Test [2] can be described thus: Caspase-3/7 induction in CHO-K1 cells by small molecules, qHTS assay (AID 1346980). Note: nearly all actives have a fitted effect of over 15% in size. The method, boiled down:
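Luminescent Caspase-Glo 3/7 read (30min, room temperature) quantified apoptosis induction. Cells were wild-type CHO-K1, treated with compound for 17hr at 37 C and 5% CO2.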

Test [3] is described as follows: Caspase-3/7 induction in HepG2 cells by small molecules, qHTS cell viability counter screen (AID 1346981). Note: nearly all actives have a fitted effect of over 30% in size. Note: potency is the fitted concentration of half-maximal effect. The method, boiled down:
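Counter screen for cytotoxicity: HepG2 exposed 16 hr to compounds, then CellTiter-Fluor viability signal (fluorescence, 1 hr reagent incubation).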

Test [4] concerns the target Nuclear receptor subfamily 1 group I member 2 (Homo sapiens) (UniProt O75469). The test is described as follows: Human pregnane X receptor (PXR) small molecule agonists, qHTS assay (AID 1346982). Note: nearly all actives have a fitted effect of over 35% in size. Note: potency is the fitted concentration of half-maximal effect. The method, boiled down:
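Luminescence (ONE-Glo, 30 min RT) after 24 hr compound exposure of PXR-Luc HepG2 cells; cells rested 5 hr post-plating in 5% charcoal-stripped FBS medium.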

In test [5] the target is Cytochrome P450 2C19 (Homo sapiens) (UniProt P33261). The test is described as follows: Cytochrome P450 Family 2 Subfamily C Member 19 (CYP2C19) small molecule antagonists: luciferase reporter qHTS assay (AID 1671197). Note: nearly all actives have a fitted effect of over 65% in size. Note: potency is the fitted concentration of half-maximal effect. The procedure, abridged: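 Relative luminescence units recorded 20 min after the detection reagent stopped a 1 h, 37C CYP2C19 reaction on proluciferin substrate, which was started by NADPH regeneration following 10 min room-temperature compound preincubation; ketoconazole positive control.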

In test [6] the target is Voltage-gated inwardly rectifying potassium channel KCNH2 (Homo sapiens) (UniProt Q12809). The test is described as follows: Human Ether-a-go-go-Related Gene (hERG) channel small molecule antagonists: fluorescence cell-based qHTS assay (AID 1671200). Note: nearly all actives have a fitted effect of over 50% in size. Note: potency is the fitted concentration of half-maximal effect. The procedure, abridged:
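Thallium flux as potassium surrogate: FluxOR II dye loaded 1 h at room temperature into hERG-expressing U2OS cells, then stimulus buffer added after 10 min. Kinetic 480 nm excitation/540 nm emission read, 2 min.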
On the technique in general: hERG is a cardiac potassium channel; its block is linked to QT prolongation.

Test [7] has as its target Cytochrome P450 3A4 (Homo sapiens) (UniProt P08684). The test is described as follows: Cytochrome P450 Family 3 Subfamily A Member 4 (CYP3A4) small molecule antagonists: luciferase reporter qHTS assay (AID 1671201). Note: nearly all actives have a fitted effect of over 50% in size. Note: potency is the fitted concentration of half-maximal effect. The method, boiled down: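 Recombinant human CYP3A4 converts a proluciferin substrate to luciferin over 1 h at room temperature after NADPH regeneration solution is added (compound preincubated 10 min); detection reagent stops reaction, luminescence read 20 min later as relative units.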
In general terms: A reporter such as luciferase makes a cellular process visible.

Test [8] is described as follows: Caspase-3/7 induction in CHO-K1 cells by small molecules, qHTS cell viability counter screen (AID 1346979). Note: nearly all actives have a fitted effect of over 35% in size. The method, boiled down:
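Cytotoxicity counter screen: CellTiter-Fluor added to compound-treated wild-type CHO-K1 cells at 16 h (37C, 5% CO2), fluorescence measured 1 h later; same wells as caspase-3/7 measurement.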

The target of test [9] is Cytochrome P450 2D6 (Homo sapiens) (UniProt P10635). The test is described as follows: Cytochrome P450 Family 2 Subfamily D Member 6 (CYP2D6) small molecule antagonists: luciferase reporter qHTS assay (AID 1671196). Note: nearly all actives have a fitted effect of over 50% in size. Note: potency is the fitted concentration of half-maximal effect. The method, boiled down: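 Inhibition of CYP2D6 was gauged by loss of luminescence, since light produced tracks the luciferin generated from a proluciferin substrate. A 10 min room-temperature preincubation preceded 1 h NADPH-supported turnover.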

In test [10] the target is Cytochrome P450 2C9 (Homo sapiens) (UniProt P11712). The test is described as follows: Cytochrome P450 Family 2 Subfamily C Member 9 (CYP2C9) small molecule antagonists: luciferase reporter qHTS assay (AID 1671198). Note: series mostly up to about 120 µM; nearly all actives have a fitted effect of over 50% in size. The method, boiled down: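 Enzyme-substrate mix preincubated with compound 10 min at room temperature; reaction started with NADPH regeneration solution, 1 h 37C. Luminescent luciferin product read after 20 min detection reagent.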

In test [11] the target is Cytochrome P450 1A2 (Homo sapiens) (UniProt P05177). The test is described as follows: Cytochrome P450 Family 1 Subfamily A Member 2 (CYP1A2) small molecule antagonists: luciferase reporter qHTS assay (AID 1671199). Note: nearly all actives have a fitted effect of over 50% in size. Note: potency is the fitted concentration of half-maximal effect. The procedure, abridged: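 Signal from luciferin formed by CYP1A2 from a proluciferin substrate is read as luminescence, expressed in relative luminescence units. Compounds sit with enzyme 10 min, NADPH-driven reaction runs 1 h, all at room temperature.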

Test [12] concerns the target Nuclear receptor subfamily 1 group I member 2 (Rattus norvegicus) (UniProt Q9R1A7). The test is described as follows: Rat pregnane X receptor (rPXR) activation by small molecules, qHTS assay (AID 1346983). Note: nearly all actives have a fitted effect of over 20% in size. Conditions: rPXR luciferase reporter cells, One-Glo luminescence, 24 h; max activation: active compounds read high. The procedure, abridged:
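Luminescent readout (One-Glo luciferase, 30 min room temperature) followed 24 hr compound treatment at 37 C of rPXR cells plated 2,000 per well and preincubated 5hr; qHTS format with compounds delivered in DMSO.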

The target in test [13] is Nuclear receptor subfamily 1 group I member 2 (Homo sapiens) (UniProt O75469). The test is described as follows: CYP3A4 induction through human pregnane X receptor (PXR) by small molecules, qHTS assay (AID 1346984). Note: nearly all actives have a fitted effect of over 40% in size. Note: potency is the fitted concentration of half-maximal effect. The method, boiled down:
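DPX-2 reporter cells; 24h cpd, 37C; Luciferin-IPA 3uM final x3h; One-Glo 30 min RT; lumi read.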

Test [14] can be described thus: Human pregnane X receptor (PXR) small molecule agonists, qHTS cell viability counter screen (AID 1346977). Note: nearly all actives have a fitted effect of over 50% in size. The procedure, abridged: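 Same-well viability read: CellTiter-Fluor added after 23 hr compound exposure, fluorescence measured 1 hr later. Cells were PXR-Luc HepG2 seeded at 2,000/well in 5% charcoal-stripped FBS medium, rested 5 hr before dosing at 37 C.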

Unmarked numbers belong to inactive results. Results filed as inconclusive are left out. The source made the active and inactive calls. Calls come from the whole dose curve; as a rule, active = well fitted curve in the direction sought with a large enough effect in the repeat runs; inconclusive = weak or mixed curves; inactive = no such curve, though single readings can be large; an effect the other way counts as inactive or inconclusive.
% is set by controls: 0 for no effect and ±100 for the full control effect.

Cytochrome P450 2C9 (Homo sapiens), sequence (P11712 whole entry, looked up): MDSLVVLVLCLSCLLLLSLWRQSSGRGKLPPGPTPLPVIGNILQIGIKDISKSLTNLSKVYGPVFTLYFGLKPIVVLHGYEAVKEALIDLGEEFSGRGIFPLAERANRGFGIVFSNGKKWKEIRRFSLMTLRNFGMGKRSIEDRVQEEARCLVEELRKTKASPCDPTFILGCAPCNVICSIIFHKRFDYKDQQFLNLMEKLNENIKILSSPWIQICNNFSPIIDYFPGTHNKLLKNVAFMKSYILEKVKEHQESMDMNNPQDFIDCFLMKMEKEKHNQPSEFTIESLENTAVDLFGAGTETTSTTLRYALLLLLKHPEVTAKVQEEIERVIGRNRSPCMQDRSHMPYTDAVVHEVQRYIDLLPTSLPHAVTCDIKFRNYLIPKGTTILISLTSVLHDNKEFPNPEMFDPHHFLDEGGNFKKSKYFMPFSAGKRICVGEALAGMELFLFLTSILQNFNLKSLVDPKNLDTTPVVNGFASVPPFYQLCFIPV
Cytochrome P450 1A2 (Homo sapiens), sequence (P05177 whole entry, looked up): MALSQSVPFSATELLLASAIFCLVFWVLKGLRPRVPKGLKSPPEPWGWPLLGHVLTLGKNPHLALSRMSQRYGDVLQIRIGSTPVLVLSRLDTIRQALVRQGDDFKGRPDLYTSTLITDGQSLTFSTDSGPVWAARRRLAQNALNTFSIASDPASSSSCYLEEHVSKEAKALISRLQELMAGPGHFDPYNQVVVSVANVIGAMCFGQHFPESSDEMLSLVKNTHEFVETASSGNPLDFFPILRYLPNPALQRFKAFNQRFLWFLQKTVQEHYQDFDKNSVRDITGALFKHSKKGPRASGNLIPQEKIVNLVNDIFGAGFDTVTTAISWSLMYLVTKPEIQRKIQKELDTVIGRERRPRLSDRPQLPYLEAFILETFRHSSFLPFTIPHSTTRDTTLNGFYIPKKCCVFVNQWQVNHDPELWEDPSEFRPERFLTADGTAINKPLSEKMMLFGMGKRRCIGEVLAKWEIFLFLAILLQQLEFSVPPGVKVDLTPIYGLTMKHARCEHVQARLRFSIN
Voltage-gated inwardly rectifying potassium channel KCNH2 (Homo sapiens), sequence (Q12809 whole entry, looked up): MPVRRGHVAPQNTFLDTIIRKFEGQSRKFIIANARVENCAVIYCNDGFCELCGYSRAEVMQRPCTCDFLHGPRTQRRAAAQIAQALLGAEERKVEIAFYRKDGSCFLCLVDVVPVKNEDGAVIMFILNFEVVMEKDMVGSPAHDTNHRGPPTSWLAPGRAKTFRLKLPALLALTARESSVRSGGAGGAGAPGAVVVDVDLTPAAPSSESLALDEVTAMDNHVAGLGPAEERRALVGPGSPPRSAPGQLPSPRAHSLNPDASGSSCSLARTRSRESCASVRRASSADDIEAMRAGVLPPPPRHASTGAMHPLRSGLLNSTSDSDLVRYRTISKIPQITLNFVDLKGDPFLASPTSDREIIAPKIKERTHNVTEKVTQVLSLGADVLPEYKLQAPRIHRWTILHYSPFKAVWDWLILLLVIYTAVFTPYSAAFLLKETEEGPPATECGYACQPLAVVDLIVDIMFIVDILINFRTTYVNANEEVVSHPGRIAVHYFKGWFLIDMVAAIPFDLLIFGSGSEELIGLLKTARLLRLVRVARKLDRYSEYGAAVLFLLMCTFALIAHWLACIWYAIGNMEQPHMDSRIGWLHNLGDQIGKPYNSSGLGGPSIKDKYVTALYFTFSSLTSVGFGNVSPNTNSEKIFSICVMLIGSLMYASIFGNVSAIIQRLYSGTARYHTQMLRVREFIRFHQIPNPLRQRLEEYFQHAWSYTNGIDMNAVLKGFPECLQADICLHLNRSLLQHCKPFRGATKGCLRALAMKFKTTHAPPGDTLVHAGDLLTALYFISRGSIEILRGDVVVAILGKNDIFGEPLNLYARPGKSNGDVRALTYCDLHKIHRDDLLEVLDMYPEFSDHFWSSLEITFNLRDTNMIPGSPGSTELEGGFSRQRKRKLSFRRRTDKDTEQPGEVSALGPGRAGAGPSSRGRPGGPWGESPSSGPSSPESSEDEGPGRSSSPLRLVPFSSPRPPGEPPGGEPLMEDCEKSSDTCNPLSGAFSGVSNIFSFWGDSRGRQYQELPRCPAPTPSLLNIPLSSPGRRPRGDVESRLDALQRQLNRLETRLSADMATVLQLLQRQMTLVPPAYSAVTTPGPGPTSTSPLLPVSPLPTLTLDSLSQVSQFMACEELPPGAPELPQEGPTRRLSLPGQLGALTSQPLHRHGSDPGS
Cytochrome P450 2C19 (Homo sapiens), sequence (P33261 whole entry, looked up): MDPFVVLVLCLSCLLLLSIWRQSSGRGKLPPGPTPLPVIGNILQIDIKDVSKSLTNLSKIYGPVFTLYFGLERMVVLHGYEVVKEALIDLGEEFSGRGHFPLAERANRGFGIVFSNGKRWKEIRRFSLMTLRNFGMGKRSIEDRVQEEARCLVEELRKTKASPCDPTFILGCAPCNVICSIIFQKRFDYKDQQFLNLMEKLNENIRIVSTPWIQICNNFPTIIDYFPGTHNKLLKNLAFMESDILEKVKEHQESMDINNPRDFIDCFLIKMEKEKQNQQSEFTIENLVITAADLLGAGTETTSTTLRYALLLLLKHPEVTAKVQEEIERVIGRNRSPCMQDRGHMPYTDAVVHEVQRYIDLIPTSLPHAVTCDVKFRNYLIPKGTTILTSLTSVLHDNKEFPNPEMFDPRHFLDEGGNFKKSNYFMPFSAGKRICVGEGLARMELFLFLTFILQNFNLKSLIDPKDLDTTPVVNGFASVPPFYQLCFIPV
Cytochrome P450 2D6 (Homo sapiens), sequence (P10635 whole entry, looked up): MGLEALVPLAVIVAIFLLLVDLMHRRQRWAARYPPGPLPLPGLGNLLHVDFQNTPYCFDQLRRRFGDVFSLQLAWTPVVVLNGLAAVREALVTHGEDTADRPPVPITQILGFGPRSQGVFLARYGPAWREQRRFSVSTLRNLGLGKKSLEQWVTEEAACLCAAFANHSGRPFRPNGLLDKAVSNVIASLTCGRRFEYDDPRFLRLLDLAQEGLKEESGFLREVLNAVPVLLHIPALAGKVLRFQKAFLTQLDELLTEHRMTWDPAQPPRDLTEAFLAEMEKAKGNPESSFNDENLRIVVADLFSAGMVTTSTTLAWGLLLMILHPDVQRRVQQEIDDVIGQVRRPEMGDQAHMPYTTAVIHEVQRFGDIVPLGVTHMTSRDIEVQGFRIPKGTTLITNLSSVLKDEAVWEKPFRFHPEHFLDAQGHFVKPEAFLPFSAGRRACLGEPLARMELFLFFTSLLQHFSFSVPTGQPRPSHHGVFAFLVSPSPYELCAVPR
Nuclear receptor subfamily 1 group I member 2 (Homo sapiens), sequence (O75469 whole entry, looked up): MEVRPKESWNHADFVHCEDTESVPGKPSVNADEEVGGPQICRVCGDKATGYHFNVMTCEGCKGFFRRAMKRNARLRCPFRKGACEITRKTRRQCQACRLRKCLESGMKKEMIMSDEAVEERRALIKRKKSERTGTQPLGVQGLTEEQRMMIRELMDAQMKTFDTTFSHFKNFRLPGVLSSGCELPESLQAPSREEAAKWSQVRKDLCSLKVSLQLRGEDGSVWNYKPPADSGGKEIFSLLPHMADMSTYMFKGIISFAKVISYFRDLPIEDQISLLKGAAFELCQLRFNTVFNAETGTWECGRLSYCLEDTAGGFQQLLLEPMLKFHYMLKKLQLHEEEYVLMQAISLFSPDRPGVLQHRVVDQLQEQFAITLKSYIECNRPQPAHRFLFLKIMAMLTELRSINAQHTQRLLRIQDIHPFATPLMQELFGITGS
Nuclear receptor subfamily 1 group I member 2 (Rattus norvegicus), sequence (Q9R1A7 whole entry, looked up): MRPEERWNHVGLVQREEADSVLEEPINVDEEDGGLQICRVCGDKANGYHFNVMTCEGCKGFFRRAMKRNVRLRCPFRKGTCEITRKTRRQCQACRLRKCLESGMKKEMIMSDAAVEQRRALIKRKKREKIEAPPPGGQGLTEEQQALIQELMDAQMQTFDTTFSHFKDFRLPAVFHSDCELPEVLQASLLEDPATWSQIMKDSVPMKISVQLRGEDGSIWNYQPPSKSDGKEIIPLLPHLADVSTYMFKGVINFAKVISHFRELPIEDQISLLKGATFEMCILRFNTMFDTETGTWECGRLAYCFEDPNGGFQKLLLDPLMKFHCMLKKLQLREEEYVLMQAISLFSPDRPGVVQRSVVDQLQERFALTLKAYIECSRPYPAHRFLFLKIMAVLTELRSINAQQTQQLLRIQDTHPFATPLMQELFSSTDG
Cytochrome P450 3A4 (Homo sapiens), sequence (P08684 whole entry, looked up): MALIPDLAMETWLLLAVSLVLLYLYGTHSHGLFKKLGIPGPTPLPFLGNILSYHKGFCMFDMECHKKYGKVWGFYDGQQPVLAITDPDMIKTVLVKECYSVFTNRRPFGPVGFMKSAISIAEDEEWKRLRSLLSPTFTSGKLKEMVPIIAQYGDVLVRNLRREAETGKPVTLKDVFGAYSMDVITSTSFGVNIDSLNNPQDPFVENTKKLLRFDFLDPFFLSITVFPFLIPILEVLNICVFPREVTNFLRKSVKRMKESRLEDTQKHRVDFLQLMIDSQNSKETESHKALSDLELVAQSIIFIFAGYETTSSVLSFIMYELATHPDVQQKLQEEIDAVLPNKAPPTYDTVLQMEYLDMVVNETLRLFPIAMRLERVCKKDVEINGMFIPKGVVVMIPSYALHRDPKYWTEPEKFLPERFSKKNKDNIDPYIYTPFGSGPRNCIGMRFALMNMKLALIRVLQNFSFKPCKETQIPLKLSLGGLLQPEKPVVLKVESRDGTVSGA

Regarding `CCOc1cc(OCC)c(C(C)=O)cc1OCC`, the Potency entry in [1], in test [2] and in test [6] was “inactive” throughout. The Potency is 42.5 µM (active) in [3], 26.8 µM (active) in test [4], 69.8 µM (active) in test [5] and 35 µM (active) in test [7].
As to `CCCN(C1CCN(C(=O)C2CCNCC2)CC1)[C@@H]1CCc2ccc(OC)cc2C1`, the Potency entry in test [1], in [8], in test [2], in [4], in test [5] and in test [10] was “inactive” in each case. The Potency entry in test [11] was “inactive”. Besides, the Potency in test [9] was 10 µM (active).
In the case of `Clc1cc(Cl)c2c(c1)N=C1CCCCCN1C2`, the Potency result in test [1], in [8], in test [2], in test [3], in test [10] and in test [7] was “inactive” in each case. Besides, the Potency in test [4] is 29.8 µM (active); in test [9], 2.75 µM (active); in [11] it was 5.49 µM (active); in test [6], 9.52 µM (active).
With `CC(C)(Cc1c[nH]c2ccccc12)NCC(O)COc1ccccc1C#N` (configuration not stated), the Potency result in test [1], in [8], in [2], in [3], in test [4] and in [5] was “inactive” each time. The Potency entry in [7] is “inactive”. In test [12], the max activation was 11.7%. Also, the Potency in test [13] was 12.6 µM (active).
As to `O=Cc1ccc([N+](=O)[O-])cc1`, the Potency result in [14], in test [1], in test [2] and in [6] was “inactive” each time.
With `COc1cccc([C@H](O)C2CCN(CCc3ccc(F)cc3)CC2)c1OC`, the Potency entry in [1], in test [2], in test [4], in test [11] and in test [7] was “inactive” in each case.
As for `CC(C)CCCCCCCOC(=O)c1ccc(C(=O)OCCCCCCCC(C)C)c(C(=O)OCCCCCCCC(C)C)c1`, the Potency entry in test [1], in test [2], in test [3], in [9] and in test [5] was “inactive” in each case. For the same compound, the Potency in test [4] was 19 µM (active).
As for `S=c1[nH][nH]c(=S)s1`, the Potency result in test [1], in test [8], in test [2], in test [4], in [11] and in [6] was “inactive” throughout. Besides, the Potency entry in [7] is “inactive”. The Potency in [5] is 22.4 µM (active).
`[O-][n+]1ccc(Cl)cc1`: the Potency result in test [14], in [1], in test [2], in test [3], in test [4] and in [10] was “inactive” each time. The Potency entry in test [11] and in test [7] was “inactive” in each case.
Turning to `CC1(COc2ccc(CC3SC(=O)NC3=O)cc2)CCCCC1` (configuration not stated), the Potency result in test [14], in [1], in test [2], in [3], in test [9] and in [11] was “inactive” each time. In addition, in [7], the Potency entry is “inactive”. For the same compound, the max activation in [12] was 5.72%.
Consider `C[C@]12CCC(=O)C=C1[C@@H]1C[C@@H]1[C@H]1[C@@H]3[C@@H]4C[C@@H]4[C@@]4(CCC(=O)O4)[C@@]3(C)CC[C@@H]12`, for which the Potency result in [14], in [1], in test [2], in test [4], in test [9] and in [11] was “inactive” in each case. The Potency result in [6] and in test [7] was “inactive” each time. Further, the results for the Potency in [13] and in test [5] were 11.2 µM (active) and 0.871 µM (active), respectively.
In the case of `CCCCCCCCCCCCCCCCC(=O)O`, the Potency entry in test [14], in test [1], in test [2], in [4], in test [9] and in test [5] was “inactive” throughout. In addition, the Potency entry in [10], in [11] and in test [6] was “inactive” throughout.
With `CC1=CC(=C(c2ccc(N)cc2)c2ccc(N)cc2)C=CC1=N`, the caspase activation in [1] is 0.381% [at 8.39 µM]. Also, the caspase-3/7 activation in [2] is 1.62% [at 8.39 µM]. Moreover, in [4], the activation was -7.87% [at 8.39 µM]. Also, the max activation in test [12] is -21.7%. Besides, the Potency result in test [13] is “inactive”.
